# KB-3-1 cytotox – KB-3-1 parental cell cytotoxicity. KB-3-1 viability, CellTiter-Glo ATP luminescence, 72 h. Potency, µM (series often up to 46.1 µM), most hits filed as cytotoxic. 400,000 tested, 1.4% active. AID 1347075; also: nearly all actives have a fitted effect of over 60% in size
#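 Viability of parental KB-3-1 cells, measured by CellTiter-Glo luminescence, followed a 72 h incubation at 37 °C with pinned compounds in phenol-red-free DMEM containing 10% FBS.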
# HT1080-NT tox – kills 2HG-producing HT-1080-NT fibrosarcoma cells. AID 686970. 360,000 tested, 1.6% active. Potency, µM (doses to about 46.1 µM), inactives show top-dose activity, negative = less viability, usual class: cytotoxic. HT-1080-NT fibrosarcoma viability, CellTiter-Glo ATP luminescence, 48 h;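 also: NT is the 2HG producing partner of a matched IDH1 knockdown line; 0% = DMSO-treated cells and -100% = media-only wells without cells; nearly all actives have a fitted effect of over 55% in size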
#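 Viability of the 2HG-overproducing fibrosarcoma line after 48 hours of compound exposure at 37 degrees C was determined by luminescence with CellTiter-Glo, and concentration-effect curves were then fitted and categorized.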
# DT40 TDP1 no CPT – qHTS for Inhibitors of human tyrosyl-DNA phosphodiesterase 1 (TDP1): qHTS in cells in absence of CPT; DT40 Tdp1-/- hTDP1 cells, no CPT, ATP luminescence, 48 h; Potency, µM (series often up to 46.2 µM), inactives show top-dose activity change, negative = growth inhibition, actives largely listed as inhibitors; 420,000 tested, 15% active; AID 686978, 2013; also: nearly all actives have a fitted effect of over 55% in size
#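 A cellular qHTS used chicken DT40 cells lacking endogenous Tdp1 but carrying stably transfected human TDP1. Compounds were applied without camptothecin, and cell growth kinetics were judged by ATP-dependent luminescence after ≥48 hr.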
# KB-V1 cytotox – KB-V1 MDR subline cytotoxicity. KB-V1 MDR cells viability, CellTiter-Glo, 72 h. Potency, µM (doses to about 46.1 µM), actives largely listed as cytotoxic. 400,000 tested, 3.4% active; also: nearly all actives have a fitted effect of over 60% in size
#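 Following 72 h at 37 degrees C with compound, KB-V1 cell viability was read by CellTiter-Glo luminescence, medium being phenol-red-free DMEM plus 10% FBS; concentration-response parameters came from normalized, curve-fitted qHTS data.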
# HT1080 IDH1KD tx – HT-1080 IDH1 knockdown cell toxicity (counter line) | HT-1080 IDH1 knockdown viability, ATP luminescence, 48 h | Potency, µM (highest dose often 46.1 µM), for the others: at the highest dose activity, negative = toxicity, actives largely listed as cytotoxic | 360,000 tested, 2% active | AID 686971;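 also: 0% = DMSO wells and -100% = cell-free medium wells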
#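 Luminescent ATP read-out (CellTiter-Glo, 10 min at room temperature) after 48 h compound exposure at 37 °C gave viability of IDH1-knockdown HT-1080 cells. Activity was normalised to DMSO and cell-free wells, then fitted as concentration-response curves.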
# TDP1 cell CPT – growth inhibition of DT40 Tdp1-/-;hTDP1 cells with camptothecin (screen for TDP1 inhibitors). Potency, µM (series often up to 46.2 µM), inactives show at the highest dose activity change, negative = growth inhibition, hits mostly inhibitors. chicken DT40 Tdp1-/-;hTDP1 cells + 20 nM CPT, ATP luminescence, 48 h. 420,000 tested, 12% active; also: nearly all actives have a fitted effect of over 55% in size
#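 Chicken DT40 Tdp1-/- cells stably complemented with human TDP1 were seeded at 400 cells/well in medium containing 20 nM camptothecin, exposed to pin-transferred compounds, and grown at 37 °C for at least 48 hr. Viability was read as ATP luminescence.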
# Numbers without * were called inactive; i = inactive; ? = inconclusive; . = no result shown; ! = not active in a repeat; [ ] = another dose, or the depositor's remark. A selection: hits, their analogues and other compounds. The true share with any hit is near 19%. Calls follow the shape of the dose curve; as a rule, active = well fitted curve in the direction sought with a large enough effect; inconclusive = small, poorly fitted or top-dose-only effect, or another doubt; inactive = no such curve, though single readings can be large; an effect the other way counts as inactive or inconclusive. Unless noted, % is scaled to controls: 0 for no effect and ±100 for the full control effect; potency is read from the fitted curve at half-maximal effect.
SMILES,KB-3-1 cytotox,HT1080-NT tox,DT40 TDP1 no CPT,KB-V1 cytotox,HT1080 IDH1KD tx,TDP1 cell CPT
CC(C)Sc1nc(-c2cccs2)nc2cc(Cl)ccc12,i,26%,-5%,i,2%,-18%
CCn1c(-c2ccc(Cl)cc2)n[nH]c1=S,?,?,-16%,10µM*,?,-1%
CC1(C(=O)NS(=O)(=O)c2cccc(C#N)c2)CCN1C(=O)CC1CCCC1 (centres undefined),i,4%,-6%,i,20%,4%
O=C(c1cnccn1)N1CCC2(CC1)CN(c1cccc(-c3ccccc3)c1)C2,.,.,?,.,.,18µM*
O=C(Nc1cccnc1)c1ccc(Cl)c(S(=O)(=O)N2CCOCC2)c1,i,6%,1%,i,-3%,?
CC(Oc1ccc2c(c1)c1ccnc3c4ccccc4c(=O)n2c13)C(=O)NCCN1CCOCC1 (centres undefined),i,-9%,7.3µM*,i,-7%,8.2µM*
O=C(C[C@H]1C[C@@H]2c3cc(NC(=O)Nc4ccccc4F)ccc3O[C@@H]2[C@H](CO)O1)NCc1ccccn1,i,-7%,16µM*,i,0%,?
Cc1ccc(CCNC(=O)c2cc(-c3ccncc3)nc3ccc(S(=O)(=O)N4CCOCC4)cc23)cc1,i,-1%,?,i,1%,?
COc1ccc(NC(=O)N(C)C[C@H]2Oc3c(NC(=O)C4CCCCC4)cccc3C(=O)N([C@H](C)CO)C[C@@H]2C)cc1,i,7%,-15%,i,11%,1%
C=CCc1ccc(OCC(O)CN2CCN(c3ccccc3OC)CC2)c(OC)c1 (centres undefined),i,-12%,-8%,i,-23%,-19%
CCn1c(CNc2ccc(C)cc2C)nnc1SCC(=O)N1CCCc2ccccc21,i,-2%,?,i,3%,10µM*
CCOc1cccc(/C=N/NC(=O)c2ccc3c(c2)OCCO3)c1O,?,?,4.1µM*,?,?,2.6µM*
COC(CNC(=O)c1c[nH]c2ccc(S(=O)(=O)N(C)c3ccc(F)cc3)cc2c1=O)OC,i,6%,-19%,i,-22%,?
CCCCNC(=O)CCCN1C(=O)c2ccccc2Sc2ncccc21,.,.,?,.,.,-26%
CC[C@@H]1Cc2[nH]c(=O)[nH]c(=O)c2[C@H](c2ccc(Cl)cc2)O1,i,19%,-13%,?,7%,11%
COc1cc2c(cc1NC(=O)COC(=O)[C@@H](NC(=O)c1ccccc1F)C(C)C)oc1ccccc12,i,4%,21µM*,16µM*,9%,?
O=[N+]([O-])c1cc(C(F)(F)F)ccc1NCCc1c[nH]c2ccc(O)cc12,i,13µM*,?,i,13µM*,?
CCC(C(=O)Nc1cc(C)ccc1OC)n1nnc(C(=O)OC)c1C(=O)OC (centres undefined),i,.,15%,i,.,-1%
CC(=O)c1ccc(F)c(-c2cc(C)cc3c2OC(CNC(=O)c2cccnc2)C3)c1 (centres undefined),.,.,?,.,.,21%[9.04 µM]
CCCNC(=O)C[C@H]1C[C@H]2c3cc(NC(=O)Nc4ccc(F)cc4)ccc3O[C@H]2[C@@H](CO)O1,i,12%,2.3µM*,i,9%,1.8µM*
COc1ccc(/C=C/c2cc[n+](C(=O)Cc3ccccc3)cc2)cc1,?,?,2.3µM*,i,?,3.3µM*
Cc1csc(NC(=O)[C@@H]2CCCN2C(=O)c2cccs2)n1,i,-5%,?,i,-9%,-4%
Cc1cc(C)c2oc(-c3cccc(NC(=O)c4ccc(Br)o4)c3)nc2c1,i,.,?,i,.,?
O=C1CCCC/C1=N\Nc1ccc(OCc2ccccc2)cc1,i,?,-26%,i,5.2µM*,0%
Clc1ccc2c(c1)NC(c1ccncc1)=NC(c1cccs1)=N2,i,.,?,i,.,?
SMILES,KB-3-1 cytotox,HT1080-NT tox,DT40 TDP1 no CPT,KB-V1 cytotox,HT1080 IDH1KD tx,TDP1 cell CPT
Cc1cc(C(=O)Nc2ccccc2)c(C)o1,i,2%,?,?,25%,-23%
Nc1nn2cc(-c3ccccc3)nc2c2ccccc12,i,?,?,16µM*,?,?
Cc1sc2ccccc2[n+]1CCCCI,i,.,20µM*,i,.,?
CC(C)c1nc2oc3c(N(C)CCO)ncnc3c2c2c1CCC2,i,11%,?,i,1%,?
C/C(=N/O)c1ccc2c(c1)OCCOCCOc1cc(/C(C)=N/O)ccc1OCCOCCO2,?,1%,16µM*,i,9%,?
CCOC(=O)/C(=N\Nc1cccc(C(F)(F)F)c1)N(CCOC)CCOC,i,9%,?,23µM*,-5%,?
O=C(CCc1ccccc1)Nc1ccc(S(=O)(=O)NC2=NCCCCC2)cc1,i,1%,-26%,i,-11%,-2%
COc1ccccc1OCC(=O)Nc1cc(S(=O)(=O)N2CCCCC2)ccc1N1CCCCC1,i,7%,23µM*,i,4%,23µM*
COc1cccc(NC(=O)Cn2c(=O)n(CCCC(=O)NCc3ccc4c(c3)OCO4)c(=O)c3ccccc32)c1,i,.,-3%,?,.,-12%
N#C/C(=C/c1cn(Cc2ccc(F)cc2)c2ccccc12)C(=O)Nc1cccc(Cl)c1,i,.,-28%,?,.,?
Cc1ccc(CN(c2ccc(C(=O)Nc3ccc4c(c3)OCO4)cc2)S(C)(=O)=O)cc1,i,0%,9%,6.5µM*,-6%,1%
O=C(Nc1ccc(-c2nc3ccccc3[nH]2)cc1)c1ccc2c(c1)OCO2,i,?,18µM*,i,?,?
COc1ccc(NCc2nnc(SCC(=O)NCc3ccco3)n2-c2ccccc2OC)cc1,i,-8%,-18%,i,-2%,-12%
O=C(Nc1nnc([C@H]2C[C@H](O)[C@@H](CO)O2)s1)c1cccc(C(F)(F)F)c1,i,10%,-3%,i,4%,15%
CCS(=O)(=O)N1CCN=C1SCc1ccccc1,i,1%,1%,i,-1%,-1%
COC(=O)c1cn(C(=O)c2ccc(C)cc2C)c2ccccc12,?,?,?,i,6.5µM*,?
COc1ccc(Nc2c3c(nc4ccc(NC(=O)c5cc(Cl)ccc5OC)cc24)CCCC3)cc1OC,?,.,0.82µM*,?,.,1.6µM*

# High-throughput results from PubChem BioAssay.
